# About 79,000 compounds went through this panel and 15% of them were active in at least one assay; those are over-represented in the sample as a whole. Values without a mark were called inactive. Calls of active or inactive are those of the source. Rule as the data show it: active = growth inhibition above about 70%; inactive = the rest.
# What was measured:
# [1] = NCI Yeast Anticancer Drug Screen. Data for the wt1 strain (AID 149);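 also: 0% = growth of vehicle-treated wt1 cultures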; conditions: S. cerevisiae wt1 strain (SPY 50644) growth inhibition, active compounds read high
# Outline: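 wt1 strain grown with compound or vehicle; inhibition taken from the growth difference.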
# [2] = NCI Yeast Anticancer Drug Screen. Data for the rad50EPP+ strain (AID 151);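 also: 0% = growth of vehicle-treated control cultures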; conditions: S. cerevisiae rad50 mutant strain, active compounds read high
# Outline: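 Read-out is yeast growth inhibition relative to vehicle; cells used were the rad50EPP+ strain.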
# [3] = NCI Yeast Anticancer Drug Screen. Data for the mgt1 strain (AID 153); conditions: S. cerevisiae mgt1 mutant growth inhibition, active compounds read high
# Outline: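 Measured: inhibition of mgt1 yeast growth by compound, normalized to vehicle-treated cultures.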
# [4] = NCI Yeast Anticancer Drug Screen. Data for the rad50 strain (AID 155);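 also: 0% = growth of vehicle-only cultures of the same strain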; conditions: S. cerevisiae rad50 strain growth inhibition, active compounds read high
# Outline: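 DNA repair mutant yeast, compound exposure, growth read-out; inhibition is taken relative to vehicle.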
# [5] = NCI Yeast Anticancer Drug Screen. Data for the mec2-1 strain (AID 157); conditions: S. cerevisiae mec2-1 strain, active compounds read high
# Outline: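 Using mec2-1 yeast: add compound, measure growth, express inhibition versus vehicle-treated cultures.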
# [6] = NCI Yeast Anticancer Drug Screen. Data for the sgs1 mgt1 strain (AID 161);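 also: 0% = growth of cultures given vehicle only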; conditions: S. cerevisiae sgs1 mgt1 strain, active compounds read high
# Outline: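 Yeast cells carrying a defined DNA-repair defect were exposed to test compounds. Growth inhibition was measured relative to vehicle-treated controls.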
# [7] = NCI Yeast Anticancer Drug Screen. Data for the CLN2oe strain (AID 163);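 also: 0% = growth of vehicle-only control cultures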; conditions: S. cerevisiae CLN2oe strain, active compounds read high
# Outline: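 Whole-cell yeast growth assay. A strain engineered for altered cell-cycle control received compound, and inhibition relative to vehicle-treated cultures was recorded.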
# [8] = NCI Yeast Anticancer Drug Screen. Data for the cln2 rad14 strain (AID 165);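 also: 0% = growth equal to vehicle treated cultures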; conditions: S. cerevisiae cln2 rad14 strain, active compounds read high
# Outline: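 Yeast strain cln2 rad14, bearing defects in cell cycle control and DNA repair, serves as the test system; values reflect growth inhibition compared with vehicle.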
# [9] = NCI Yeast Anticancer Drug Screen. Data for the bub3 strain (AID 167); conditions: S. cerevisiae bub3 mutant strain, active compounds read high
# Outline: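 In this screen, a yeast mutant lacking normal mitotic checkpoint function is challenged with compound. Relative growth versus vehicle gives the inhibition value.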
# [10] = NCI Yeast Anticancer Drug Screen. Data for the wt2 strain (AID 169);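 also: 0% = growth of vehicle-treated yeast cultures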; conditions: S. cerevisiae wt2 strain growth inhibition, active compounds read high
# Outline: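 Treated yeast vs. vehicle-treated yeast: growth inhibition determined.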
# [11] = NCI Yeast Anticancer Drug Screen. Data for the mlh1 strain (AID 171);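 also: 0% = growth of vehicle-treated control cultures of the same strain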; conditions: S. cerevisiae mlh1 strain growth inhibition, active compounds read high
# Outline: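 A yeast strain with a defined genetic lesion serves as the test organism. Cultures receive compound or vehicle, and growth is measured.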
# [12] = NCI Yeast Anticancer Drug Screen. Data for the sgs1 strain (AID 173);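 also: 0% = growth of vehicle-only control cultures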; conditions: S. cerevisiae sgs1 mutant, active compounds read high
# Outline: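 A genetically defined yeast mutant is incubated with the test compound, and its growth is compared to that of the same strain given vehicle.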
# [13] = NCI Yeast Anticancer Drug Screen. Data for the rad18 strain (AID 177); conditions: S. cerevisiae rad18 mutant growth inhibition, active compounds read high
# Outline: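 Measured value is growth inhibition of a yeast strain bearing a DNA repair alteration, referenced to vehicle-treated cells.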
# [14] = NCI Yeast Anticancer Drug Screen. Data for the rad14 strain (AID 159);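 also: 0% = growth of vehicle-treated control cultures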; conditions: S. cerevisiae rad14 strain growth inhibition, active compounds read high
# Outline: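 DNA repair-defective yeast, compound-exposed; % growth inhibition derived by comparison with vehicle-treated controls.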
# [15] = NCI Yeast Anticancer Drug Screen. Data for the mlh1 rad18 strain (AID 175); conditions: S. cerevisiae mlh1 rad18 strain growth inhibition, active compounds read high
# Outline: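 Steps: expose repair-defective yeast to compound; measure growth; express inhibition against vehicle-treated controls.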
# [16] = at 5.0 µM (retest, dose inferred, filed as 0.5)
# [17] = at 50.0 µM (retest, dose inferred, filed as 5.0)
structure (smiles),measurement,setting,value
Nc1nc(N)c2cc(Sc3ccc4ccccc4c3)ccc2n1,growth inhibition,[1]; at 1.2 µM,1%
same,growth inhibition,[1]; at 3.7 µM,10%
same,growth inhibition,[1]; at 11.0 µM,44%
same,growth inhibition,[1]; at 33.0 µM,86% (active)
same,growth inhibition,[1]; at 100.0 µM,89% (active)
same,growth inhibition,[2]; at 1.2 µM,17%
same,growth inhibition,[2]; at 3.7 µM,31%
same,growth inhibition,[2]; at 11.0 µM,31%
same,growth inhibition,[2]; at 33.0 µM,65%
same,growth inhibition,[2]; at 100.0 µM,63%
same,growth inhibition,[3]; at 1.2 µM,-23%
same,growth inhibition,[3]; at 3.7 µM,12%
same,growth inhibition,[3]; at 11.0 µM,74% (active)
same,growth inhibition,[3]; at 33.0 µM,93% (active)
same,growth inhibition,[3]; at 100.0 µM,94% (active)
same,growth inhibition,[4]; at 1.2 µM,-8%
same,growth inhibition,[4]; at 3.7 µM,43%
same,growth inhibition,[4]; [16],55%
same,growth inhibition,[4]; at 11.0 µM,90% (active)
same,growth inhibition,[4]; at 33.0 µM,95% (active)
same,growth inhibition,[4]; [17],98% (active)
same,growth inhibition,[4]; at 50.0 µM,88.1% (active)
same,growth inhibition,[4]; at 100.0 µM,92% (active)
same,growth inhibition,[5]; at 1.2 µM,-13%
same,growth inhibition,[5]; at 3.7 µM,61%
same,growth inhibition,[5]; [16],79% (active)
same,growth inhibition,[5]; at 11.0 µM,94% (active)
same,growth inhibition,[5]; at 33.0 µM,95% (active)
same,growth inhibition,[5]; [17],99% (active)
same,growth inhibition,[5]; at 50.0 µM,91.3% (active)
same,growth inhibition,[5]; at 100.0 µM,95% (active)
same,growth inhibition,[6]; [16],62%
same,growth inhibition,[6]; [17],97% (active)
same,growth inhibition,[6]; at 50.0 µM,89% (active)
same,growth inhibition,[7]; at 1.2 µM,2%
same,growth inhibition,[7]; at 3.7 µM,9%
same,growth inhibition,[7]; at 11.0 µM,50%
same,growth inhibition,[7]; at 33.0 µM,85% (active)
same,growth inhibition,[7]; at 100.0 µM,89% (active)
same,growth inhibition,[8]; [16],10%
same,growth inhibition,[8]; [17],85% (active)
same,growth inhibition,[8]; at 50.0 µM,86.7% (active)
same,growth inhibition,[9]; at 1.2 µM,-21%
same,growth inhibition,[9]; at 3.7 µM,-4%
same,growth inhibition,[9]; [16],30%
same,growth inhibition,[9]; at 11.0 µM,74% (active)
same,growth inhibition,[9]; at 33.0 µM,94% (active)
same,growth inhibition,[9]; [17],97% (active)
same,growth inhibition,[9]; at 50.0 µM,85.8% (active)
same,growth inhibition,[9]; at 100.0 µM,93% (active)
same,growth inhibition,[10]; at 1.2 µM,-18%
same,growth inhibition,[10]; at 3.7 µM,25%
same,growth inhibition,[10]; at 11.0 µM,69%
same,growth inhibition,[10]; at 33.0 µM,87% (active)
same,growth inhibition,[10]; at 100.0 µM,92% (active)
same,growth inhibition,[11]; at 1.2 µM,-11%
same,growth inhibition,[11]; at 3.7 µM,22%
same,growth inhibition,[11]; at 11.0 µM,79% (active)
same,growth inhibition,[11]; at 33.0 µM,95% (active)
same,growth inhibition,[11]; at 100.0 µM,93% (active)
same,growth inhibition,[12]; at 1.2 µM,3%
same,growth inhibition,[12]; at 3.7 µM,38%
same,growth inhibition,[12]; at 11.0 µM,80% (active)
same,growth inhibition,[12]; at 33.0 µM,94% (active)
same,growth inhibition,[12]; at 100.0 µM,91% (active)
same,growth inhibition,[13]; at 1.2 µM,-6%
same,growth inhibition,[13]; at 3.7 µM,27%
same,growth inhibition,[13]; at 11.0 µM,78% (active)
same,growth inhibition,[13]; at 33.0 µM,93% (active)
same,growth inhibition,[13]; at 100.0 µM,93% (active)
O=C1CSC(=S)N1Cc1ccc(Cl)cc1Cl,growth inhibition,[1]; at 1.2 µM,1%
same,growth inhibition,[1]; at 3.7 µM,24%
same,growth inhibition,[1]; at 11.0 µM,99% (active)
same,growth inhibition,[1]; at 33.0 µM,99% (active)
same,growth inhibition,[1]; at 100.0 µM,97% (active)
same,growth inhibition,[4]; at 1.2 µM,-6%
same,growth inhibition,[4]; at 3.7 µM,26%
same,growth inhibition,[4]; [16],29%
same,growth inhibition,[4]; at 11.0 µM,99% (active)
same,growth inhibition,[4]; at 33.0 µM,99% (active)
same,growth inhibition,[4]; [17],98% (active)
same,growth inhibition,[4]; at 50.0 µM,99.1% (active)
same,growth inhibition,[4]; at 100.0 µM,98% (active)
same,growth inhibition,[5]; at 1.2 µM,1%
same,growth inhibition,[5]; at 3.7 µM,-1%
same,growth inhibition,[5]; [16],10%
same,growth inhibition,[5]; at 11.0 µM,93% (active)
same,growth inhibition,[5]; at 33.0 µM,99% (active)
same,growth inhibition,[5]; [17],99% (active)
same,growth inhibition,[5]; at 50.0 µM,99.3% (active)
same,growth inhibition,[5]; at 100.0 µM,99% (active)
same,growth inhibition,[14]; at 1.2 µM,3%
same,growth inhibition,[14]; at 3.7 µM,20%
same,growth inhibition,[14]; at 11.0 µM,99% (active)
same,growth inhibition,[14]; at 33.0 µM,100% (active)
same,growth inhibition,[14]; at 100.0 µM,99% (active)
same,growth inhibition,[6]; [16],41%
same,growth inhibition,[6]; [17],99% (active)
same,growth inhibition,[6]; at 50.0 µM,99.4% (active)
same,growth inhibition,[7]; at 1.2 µM,-10%
same,growth inhibition,[7]; at 3.7 µM,-11%
same,growth inhibition,[7]; at 11.0 µM,96% (active)
same,growth inhibition,[7]; at 33.0 µM,99% (active)
same,growth inhibition,[7]; at 100.0 µM,98% (active)
same,growth inhibition,[8]; [16],0%
same,growth inhibition,[8]; [17],99% (active)
same,growth inhibition,[8]; at 50.0 µM,98.8% (active)
same,growth inhibition,[9]; at 1.2 µM,-9%
same,growth inhibition,[9]; at 3.7 µM,15%
same,growth inhibition,[9]; [16],14%
same,growth inhibition,[9]; at 11.0 µM,99% (active)
same,growth inhibition,[9]; at 33.0 µM,99% (active)
same,growth inhibition,[9]; [17],98% (active)
same,growth inhibition,[9]; at 50.0 µM,99.3% (active)
same,growth inhibition,[9]; at 100.0 µM,99% (active)
same,growth inhibition,[10]; at 1.2 µM,12%
same,growth inhibition,[10]; at 3.7 µM,55%
same,growth inhibition,[10]; at 11.0 µM,100% (active)
same,growth inhibition,[10]; at 33.0 µM,100% (active)
same,growth inhibition,[10]; at 100.0 µM,99% (active)
same,growth inhibition,[11]; at 1.2 µM,-13%
same,growth inhibition,[11]; at 3.7 µM,8%
same,growth inhibition,[11]; at 11.0 µM,99% (active)
same,growth inhibition,[11]; at 33.0 µM,99% (active)
same,growth inhibition,[11]; at 100.0 µM,99% (active)
same,growth inhibition,[12]; at 1.2 µM,2%
same,growth inhibition,[12]; at 3.7 µM,33%
same,growth inhibition,[12]; at 11.0 µM,99% (active)
same,growth inhibition,[12]; at 33.0 µM,99% (active)
same,growth inhibition,[12]; at 100.0 µM,99% (active)
same,growth inhibition,[15]; [16],66%
same,growth inhibition,[15]; [17],98% (active)
same,growth inhibition,[15]; at 50.0 µM,97% (active)
same,growth inhibition,[13]; at 1.2 µM,-6%
same,growth inhibition,[13]; at 3.7 µM,27%
same,growth inhibition,[13]; at 11.0 µM,99% (active)
same,growth inhibition,[13]; at 33.0 µM,99% (active)
same,growth inhibition,[13]; at 100.0 µM,98% (active)

# Reference: PubChem BioAssay (NCI)
